Test results as given in the supplement of paper PMC12282887.
± gives the standard deviation of the averaged measurements.

Key:
Assay in all cases: promoter activity interaction Z-score (Lux/OD deviation from empty-vector control); higher = stronger promoter induction by the compound
[1] = system: E. coli BW25113 acrABp lux reporter
In short: (§1)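 Low-copy luxCDABE promoter reporters were carried by E. coli BW25113, either wild type or lacking one of three genes, grown in 40 µl LB Lennox in 384-well plates at 37°C. Each compound was run at four 1:2 dilutions in biological duplicates, with OD600 and luminescence read every 30 min for 12 h. Integration used 0–8 h for wild type and 1–9 h for deletion strains, and wells under 10% of the median growth value were removed. Luminescence normalised to growth was fitted against a control, and the Z-transformed residual is the score.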

[2] = system: E. coli BW25113 marRABp lux reporter
In short: as §1

[3] = system: E. coli BW25113 micFp lux reporter
In short: as §1

[4] = system: E. coli BW25113 ompFp lux reporter
In short: as §1

[5] = system: E. coli BW25113 robp lux reporter
In short: as §1

[6] = system: E. coli BW25113 soxSp lux reporter
In short: as §1

[7] = system: E. coli BW25113 tolCp lux reporter
In short: as §1

[8] = 24.6 µg/ml, genetic background: wild type
[9] = 24.6 µg/ml, genetic background: ΔmarA
[10] = 24.6 µg/ml, genetic background: Δrob
[11] = 24.6 µg/ml, genetic background: ΔsoxS
[12] = 49.3 µg/ml, genetic background: wild type
[13] = 49.3 µg/ml, genetic background: ΔmarA
[14] = 49.3 µg/ml, genetic background: Δrob
[15] = 49.3 µg/ml, genetic background: ΔsoxS
[16] = 98.6 µg/ml, genetic background: wild type
[17] = 98.6 µg/ml, genetic background: ΔmarA
[18] = 98.6 µg/ml, genetic background: Δrob
[19] = 98.6 µg/ml, genetic background: ΔsoxS
[20] = 197.1 µg/ml, genetic background: wild type
[21] = 0.45 µg/ml, genetic background: wild type
[22] = 0.45 µg/ml, genetic background: ΔmarA
[23] = 0.45 µg/ml, genetic background: Δrob
[24] = 0.45 µg/ml, genetic background: ΔsoxS
[25] = 0.89 µg/ml, genetic background: wild type
[26] = 0.89 µg/ml, genetic background: ΔmarA
[27] = 0.89 µg/ml, genetic background: Δrob
[28] = 0.89 µg/ml, genetic background: ΔsoxS
[29] = 1.8 µg/ml, genetic background: wild type
[30] = 1.8 µg/ml, genetic background: ΔmarA
[31] = 1.8 µg/ml, genetic background: Δrob
[32] = 1.8 µg/ml, genetic background: ΔsoxS
[33] = 3.6 µg/ml, genetic background: wild type
[34] = 3.6 µg/ml, genetic background: ΔmarA
[35] = 3.6 µg/ml, genetic background: ΔsoxS
[36] = 3.6 µg/ml, genetic background: Δrob

SMILES: CC[n+]1c(-c2ccccc2)c2cc(N)ccc2c2ccc(N)cc21 [Ethidiumbromide]
- promoter activity interaction Z-score [1, 8]: 0.326 ± 0.22
- promoter activity interaction Z-score [1, 9]: 0.524 ± 0.7
- promoter activity interaction Z-score [1, 10]: 0.354 ± 0.098
- promoter activity interaction Z-score [1, 11]: -0.0764 ± 0.31
- promoter activity interaction Z-score [1, 12]: 0.808 ± 0.11
- promoter activity interaction Z-score [1, 13]: 1.18 ± 0.92
- promoter activity interaction Z-score [1, 14]: 0.756 ± 0.029
- promoter activity interaction Z-score [1, 15]: 0.5305 ± 0.0051
- promoter activity interaction Z-score [1, 16]: 1.2 ± 0.53
- promoter activity interaction Z-score [1, 17]: 0.599 ± 1.3
- promoter activity interaction Z-score [1, 18]: 0.819 ± 0.29
- promoter activity interaction Z-score [1, 19]: 0.475 ± 0.05
- promoter activity interaction Z-score [2, 8]: 0.958 ± 0.21
- promoter activity interaction Z-score [2, 9]: 0.99 ± 0.055
- promoter activity interaction Z-score [2, 10]: 0.804 ± 0.17
- promoter activity interaction Z-score [2, 11]: 0.684 ± 0.19
- promoter activity interaction Z-score [2, 12]: 1.32 ± 0.076
- promoter activity interaction Z-score [2, 13]: 1.56 ± 0.57
- promoter activity interaction Z-score [2, 14]: 1.1 ± 0.13
- promoter activity interaction Z-score [2, 15]: 1.368 ± 0.0038
- promoter activity interaction Z-score [2, 16]: 1.6 ± 0.43
- promoter activity interaction Z-score [2, 17]: 1.57 ± 0.26
- promoter activity interaction Z-score [2, 18]: 1.07 ± 0.073
- promoter activity interaction Z-score [2, 19]: 1.15 ± 0.091
- promoter activity interaction Z-score [3, 8]: 0.89 ± 0.25
- promoter activity interaction Z-score [3, 9]: 0.0467 ± 0.069
- promoter activity interaction Z-score [3, 10]: 0.437 ± 0.23
- promoter activity interaction Z-score [3, 11]: 0.0133 ± 0.038
- promoter activity interaction Z-score [3, 12]: 1.09 ± 0.86
- promoter activity interaction Z-score [3, 13]: 0.0126 ± 0.13
- promoter activity interaction Z-score [3, 14]: 0.436 ± 0.016
- promoter activity interaction Z-score [3, 15]: 0.338 ± 0.11
- promoter activity interaction Z-score [3, 16]: 0.763 ± 1.3
- promoter activity interaction Z-score [3, 17]: -0.124 ± 0.015
- promoter activity interaction Z-score [3, 18]: 0.377 ± 0.036
- promoter activity interaction Z-score [3, 19]: -0.366 ± 0.13
- promoter activity interaction Z-score [3, 20]: 1.24
- promoter activity interaction Z-score [4, 8]: 0.291 ± 0.39
- promoter activity interaction Z-score [4, 9]: 0.262 ± 0.15
- promoter activity interaction Z-score [4, 10]: 0.428 ± 0.57
- promoter activity interaction Z-score [4, 11]: -0.386 ± 0.08
- promoter activity interaction Z-score [4, 12]: 0.79 ± 0.52
- promoter activity interaction Z-score [4, 13]: 0.776 ± 0.33
- promoter activity interaction Z-score [4, 14]: 0.612 ± 0.19
- promoter activity interaction Z-score [4, 15]: 0.772 ± 0.8
- promoter activity interaction Z-score [4, 16]: 0.327 ± 1.1
- promoter activity interaction Z-score [4, 17]: 0.808 ± 0.52
- promoter activity interaction Z-score [4, 18]: -0.58 ± 0.54
- promoter activity interaction Z-score [4, 19]: -0.257 ± 0.67
- promoter activity interaction Z-score [5, 8]: 0.277 ± 0.67
- promoter activity interaction Z-score [5, 9]: 0.595 ± 0.36
- promoter activity interaction Z-score [5, 10]: 0.758 ± 0.77
- promoter activity interaction Z-score [5, 11]: 1.25 ± 1.1
- promoter activity interaction Z-score [5, 12]: -0.152 ± 0.42
- promoter activity interaction Z-score [5, 13]: 1.37 ± 0.033
- promoter activity interaction Z-score [5, 14]: -0.413 ± 0.32
- promoter activity interaction Z-score [5, 15]: 0.804 ± 0.45
- promoter activity interaction Z-score [5, 16]: -0.356 ± 0.7
- promoter activity interaction Z-score [5, 17]: -0.204 ± 0.19
- promoter activity interaction Z-score [5, 18]: -1.46 ± 0.089
- promoter activity interaction Z-score [5, 19]: -0.959 ± 1.1
- promoter activity interaction Z-score [6, 8]: 0.555 ± 0.028
- promoter activity interaction Z-score [6, 9]: 0.911 ± 0.17
- promoter activity interaction Z-score [6, 10]: 0.717 ± 0.25
- promoter activity interaction Z-score [6, 11]: 1.38 ± 0.36
- promoter activity interaction Z-score [6, 12]: 1.31 ± 0.084
- promoter activity interaction Z-score [6, 13]: 1.5169 ± 0.00016
- promoter activity interaction Z-score [6, 14]: 1.38 ± 0.24
- promoter activity interaction Z-score [6, 15]: 2.47 ± 0.14
- promoter activity interaction Z-score [6, 16]: 1.8 ± 0.019
- promoter activity interaction Z-score [6, 17]: 2.07 ± 0.081
- promoter activity interaction Z-score [6, 18]: 2.14 ± 0.22
- promoter activity interaction Z-score [6, 19]: 3.77 ± 0.59
- promoter activity interaction Z-score [6, 20]: 0.127 ± 0.036
- promoter activity interaction Z-score [7, 8]: -0.0407 ± 0.73
- promoter activity interaction Z-score [7, 9]: 0.142 ± 0.75
- promoter activity interaction Z-score [7, 10]: -0.711 ± 0.15
- promoter activity interaction Z-score [7, 11]: 0.75 ± 0.61
- promoter activity interaction Z-score [7, 12]: 0.059 ± 0.45
- promoter activity interaction Z-score [7, 13]: 0.836 ± 0.52
- promoter activity interaction Z-score [7, 14]: -0.973 ± 1
- promoter activity interaction Z-score [7, 15]: 0.167 ± 0.58
- promoter activity interaction Z-score [7, 16]: 0.025 ± 1.1
- promoter activity interaction Z-score [7, 17]: -0.192 ± 0.57
- promoter activity interaction Z-score [7, 18]: -0.394 ± 0.42
- promoter activity interaction Z-score [7, 19]: 0.815 ± 0.81
- promoter activity interaction Z-score [7, 20]: -0.153 ± 0.69
- promoter activity interaction Z-score ([7]; 197.1 µg/ml, genetic background: ΔsoxS): -1.48 ± 0.4

SMILES: O=C1CN(/N=C/c2ccc([N+](=O)[O-])o2)C(=O)N1 [Nitrofurantoin]
- promoter activity interaction Z-score [1, 21]: 0.0114 ± 0.17
- promoter activity interaction Z-score [1, 22]: 0.119 ± 1.2
- promoter activity interaction Z-score [1, 23]: 0.336 ± 0.34
- promoter activity interaction Z-score [1, 24]: 0.0185 ± 0.49
- promoter activity interaction Z-score [1, 25]: -0.124 ± 0.043
- promoter activity interaction Z-score [1, 26]: 0.483 ± 1.2
- promoter activity interaction Z-score [1, 27]: 0.267 ± 0.28
- promoter activity interaction Z-score [1, 28]: -0.258 ± 0.11
- promoter activity interaction Z-score [1, 29]: 0.24 ± 0.28
- promoter activity interaction Z-score [1, 30]: -0.0961 ± 0.62
- promoter activity interaction Z-score [1, 31]: 0.562 ± 0.54
- promoter activity interaction Z-score [1, 32]: 0.221 ± 0.13
- promoter activity interaction Z-score [1, 33]: 5.63 ± 1.8
- promoter activity interaction Z-score [1, 34]: 1.31 ± 1.1
- promoter activity interaction Z-score [1, 35]: 1.31
- promoter activity interaction Z-score [2, 21]: 0.183 ± 0.32
- promoter activity interaction Z-score [2, 22]: 0.105 ± 0.23
- promoter activity interaction Z-score [2, 23]: 0.131 ± 0.13
- promoter activity interaction Z-score [2, 24]: 0.198 ± 0.24
- promoter activity interaction Z-score [2, 25]: 0.503 ± 0.047
- promoter activity interaction Z-score [2, 26]: 0.249 ± 0.27
- promoter activity interaction Z-score [2, 27]: 0.252 ± 0.052
- promoter activity interaction Z-score [2, 28]: 0.0792 ± 0.11
- promoter activity interaction Z-score [2, 29]: 1.04 ± 0.38
- promoter activity interaction Z-score [2, 30]: 0.658 ± 0.16
- promoter activity interaction Z-score [2, 31]: 1.16 ± 0.11
- promoter activity interaction Z-score [2, 32]: 0.447 ± 0.016
- promoter activity interaction Z-score [2, 33]: 7.36 ± 0.64
- promoter activity interaction Z-score [2, 34]: 4.45 ± 1.7
- promoter activity interaction Z-score [2, 36]: 12.8 ± 0.43
- promoter activity interaction Z-score [2, 35]: 12.2
- promoter activity interaction Z-score [3, 21]: -0.201 ± 0.35
- promoter activity interaction Z-score [3, 22]: -0.0627 ± 0.036
- promoter activity interaction Z-score [3, 23]: -0.0214 ± 0.074
- promoter activity interaction Z-score [3, 24]: 0.0613 ± 0.061
- promoter activity interaction Z-score [3, 25]: -0.0281 ± 0.071
- promoter activity interaction Z-score [3, 26]: 0.0181 ± 0.016
- promoter activity interaction Z-score [3, 27]: 0.0629 ± 0.06
- promoter activity interaction Z-score [3, 28]: -0.168 ± 0.14
- promoter activity interaction Z-score [3, 29]: -0.0112 ± 0.03
- promoter activity interaction Z-score [3, 30]: -0.163 ± 0.13
- promoter activity interaction Z-score [3, 31]: 0.113 ± 0.19
- promoter activity interaction Z-score [3, 32]: 0.261 ± 0.17
- promoter activity interaction Z-score [3, 33]: -0.0667 ± 0.48
- promoter activity interaction Z-score [3, 34]: -0.232 ± 0.11
- promoter activity interaction Z-score [3, 36]: 1.15 ± 0.47
- promoter activity interaction Z-score [3, 35]: 0.96
- promoter activity interaction Z-score [4, 21]: -0.15 ± 0.13
- promoter activity interaction Z-score [4, 22]: -0.453 ± 0.32
- promoter activity interaction Z-score [4, 23]: -0.0497 ± 0.041
- promoter activity interaction Z-score [4, 24]: 0.0722 ± 0.049
- promoter activity interaction Z-score [4, 25]: -0.0847 ± 0.24
- promoter activity interaction Z-score [4, 26]: -0.089 ± 0.056
- promoter activity interaction Z-score [4, 27]: -0.35 ± 0.18
- promoter activity interaction Z-score [4, 28]: -0.556 ± 0.079
- promoter activity interaction Z-score [4, 29]: -0.226 ± 0.099
- promoter activity interaction Z-score [4, 30]: -0.21 ± 0.076
- promoter activity interaction Z-score [4, 31]: 0.603 ± 0.17
- promoter activity interaction Z-score [4, 32]: 0.0583 ± 0.32
- promoter activity interaction Z-score [4, 33]: -2.5
